{
  "source": "PubChem BioAssay AID1851",
  "about": "(National Center for Advancing Translational Sciences (NCATS), 2009)",
  "note": "About 4,000 (25%) of roughly 16,000 compounds were called active. Roughly 26% stayed inconclusive and do not appear here. The list is a sample of the results. Unmarked numbers belong to inactive results. The call rests on the fitted dose curve; in most records, active means well fitted curve in the direction sought with a large enough effect; inconclusive means small, poorly fitted or top-dose-only effect, or effect the other way; inactive means no such curve, though single readings can be large or run the other way. On the % scale 0 is the no-effect control and ±100 the full control effect.",
  "data": [
    {"target": "Cytochrome P450 2C9 (Homo sapiens) (UniProt P11712)", "sequence (P11712 whole entry, looked up)": "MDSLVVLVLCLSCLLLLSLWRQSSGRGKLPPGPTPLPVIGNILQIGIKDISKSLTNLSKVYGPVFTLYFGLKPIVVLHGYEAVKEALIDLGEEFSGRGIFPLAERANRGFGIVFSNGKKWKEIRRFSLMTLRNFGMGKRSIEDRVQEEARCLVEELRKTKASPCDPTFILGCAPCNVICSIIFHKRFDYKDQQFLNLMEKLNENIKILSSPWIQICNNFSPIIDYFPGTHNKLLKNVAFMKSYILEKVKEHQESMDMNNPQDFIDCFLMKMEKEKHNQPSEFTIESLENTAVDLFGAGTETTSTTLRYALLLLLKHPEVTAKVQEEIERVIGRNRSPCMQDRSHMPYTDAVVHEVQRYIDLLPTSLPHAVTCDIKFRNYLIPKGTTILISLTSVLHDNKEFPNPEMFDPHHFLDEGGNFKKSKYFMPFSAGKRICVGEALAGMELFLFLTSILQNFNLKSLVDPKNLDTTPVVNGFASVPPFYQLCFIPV", "test": "Cytochrome panel assay with activity outcomes", "conditions": "recombinant CYP, pro-luciferin dealkylation, luminescence, p450-cyp2c9; series mostly up to 57.1 µM", "values": [
      {"smiles": "Clc1cc(I)cc(Cl)c1NC1=NCCN1", "activity, negative = inhibition": "inactive"},
      {"smiles": "O=c1[nH]c(=O)n(CCc2ccc(F)cc2)c(O)c1C=NCCCN1CCOCC1", "activity, negative = inhibition": "inactive"},
      {"smiles": "C=CCN1C(=O)c2ccccc2Sc2ccc(C(=O)N3CCC4(CC3)OCCO4)cc21", "AC50": "1.26 µM (active)"},
      {"smiles": "CCN(CCCl)Cc1ccccc1Br", "activity, negative = inhibition": "inactive"},
      {"smiles": "COc1ccc2c(c1O)-c1cccc3c1[C@H](C2)N(C)CC3", "activity, negative = inhibition": "inactive"},
      {"smiles": "C[N+]1(C)[C@@H]2CC[C@H]1CC(OC(=O)c1c[nH]c3ccccc13)C2", "note": "(some centres undefined)", "activity, negative = inhibition": "inactive"},
      {"smiles": "CC(=O)[C@@H]1CC[C@@H]2[C@@H]3CC=C4C[C@H](OS(=O)(=O)O)CC[C@@]4(C)[C@H]3CC[C@]21C", "activity, negative = inhibition": "inactive"},
      {"smiles": "CO[C@@H]1CC=C2CCN3CCC4=C(CC(=O)OC4)[C@]23C1", "activity, negative = inhibition": "inactive"},
      {"smiles": "CN(N=O)C(=O)N[C@H]1C(O)OC(CO)[C@@H](O)[C@H]1O", "note": "(some centres undefined)", "activity, negative = inhibition": "inactive"},
      {"smiles": "CCOP(=O)(OCC)C(NC(C)=O)C(Cl)(Cl)Cl", "note": "(centres undefined)", "activity, negative = inhibition": "inactive"},
      {"smiles": "CN1C[C@H](C(=O)N[C@@]2(C)O[C@@]3(O)[C@H]4CCCN4C(=O)[C@@H](Cc4ccccc4)N3C2=O)C=C2c3cccc4[nH]cc(c34)C[C@@H]21", "activity, negative = inhibition": "-17.2% [at 11.4 µM]"},
      {"smiles": "O=C(Nc1ccccc1)N1CCCC2(CCN(C(=O)Oc3ccccc3)CC2)C1", "activity, negative = inhibition": "inactive"},
      {"smiles": "CC[C@]1([C@H]2O[C@@H]([C@@H]3O[C@](O)(CO)[C@@H](C)C[C@H]3C)C[C@H]2C)CC[C@@H]([C@]2(C)CC[C@@]3(C[C@@H](O)[C@@H](C)[C@@H]([C@H](C)[C@H](OC)[C@H](C)C(=O)O)O3)O2)O1", "activity, negative = inhibition": "inactive"},
      {"smiles": "CSC([N-]/N=C/c1cccc(C)n1)=[S]=[Cu].CS[C@H]([S-])[N-]/N=C/c1cccc(C)n1", "AC50": "0.251 µM (active)"},
      {"smiles": "NC[C@@H](O)CSP(=O)(O)O", "activity, negative = inhibition": "10.5% [at 11.4 µM]"},
      {"smiles": "CN1[C@H](CC(=O)c2ccccc2)CCC[C@H]1C[C@H](O)c1ccccc1", "activity, negative = inhibition": "inactive"},
      {"smiles": "CCCCC1(CCCC)C(=O)NC(=Nc2cccc(C)c2)NC1=O", "AC50": "5.01 µM (active)"},
      {"smiles": "O=[N+]([O-])O[C@H]1CO[C@H]2[C@H]1OC[C@@H]2O[N+](=O)[O-]", "activity, negative = inhibition": "inactive"},
      {"smiles": "COc1cc2c(cc1OC)[C@@]13CCN4C=C5CCO[C@H]6CC(=O)N2[C@@H]1[C@@H]6[C@H]5C[C@H]43", "activity, negative = inhibition": "-3.46% [at 11.4 µM]"},
      {"smiles": "O=c1cc(-c2ccc(O)cc2)oc2cc(O)cc(O)c12", "activity, negative = inhibition": "inactive"},
      {"smiles": "Cc1cc(NC(=O)CCC(=O)N2CCC3(CC2)OCCO3)no1", "activity, negative = inhibition": "inactive"},
      {"smiles": "CCCN(CCC)[C@@H]1CCc2cccc(O)c2C1", "activity, negative = inhibition": "inactive"},
      {"smiles": "COc1cc(N)c(Cl)cc1C(=O)N[C@@H]1CN2CCC1CC2", "AC50": "12.6 µM (active)"},
      {"smiles": "COc1cc(C[C@H](C)N)c(OC)cc1I", "activity, negative = inhibition": "inactive"},
      {"smiles": "O=NN(Cc1ccc(Cl)cc1)[C@@H](C(=O)O)c1ccccc1", "activity, negative = inhibition": "-22.5% [at 11.4 µM]"},
      {"smiles": "COc1cc(CNC(=O)CCCC/C=C\\C(C)C)ccc1O", "AC50": "1.26 µM (active)"},
      {"smiles": "CCCN1CCC[C@@H]2Cc3[nH]ncc3C[C@H]21", "activity, negative = inhibition": "inactive"},
      {"smiles": "COCCCN1CCN(c2nnc3n2-c2sc(Br)cc2C(c2ccccc2Cl)=NC3)CC1", "AC50": "12.6 µM (active)"},
      {"smiles": "C(#CCN1CCCC1)CN1CCCC1", "activity, negative = inhibition": "7.11% [at 25.6 µM]"},
      {"smiles": "Clc1ccc([C@@H](OCCN2CCCCC2)c2ccccc2)cc1", "activity, negative = inhibition": "inactive"},
      {"smiles": "C[C@@H]1Cc2cc3c(cc2C(c2ccc(N)cc2)=NN1)OCO3", "AC50": "25.1 µM (active)"},
      {"smiles": "c1cc(CN2CC3(CCNCC3)C2)ccn1", "activity, negative = inhibition": "inactive"},
      {"smiles": "C[C@]12N[C@@H](Cc3ccccc31)c1ccccc12", "activity, negative = inhibition": "inactive"},
      {"smiles": "COc1cc([C@@H](O)CN)ccc1O", "activity, negative = inhibition": "inactive"},
      {"smiles": "C=C(C)[C@H]1CC[C@]2(CO)CC[C@]3(C)[C@@H](CC[C@H]4[C@@]5(C)CC[C@@H](O)C(C)(C)[C@@H]5CC[C@@]43C)[C@H]12", "activity, negative = inhibition": "inactive"},
      {"smiles": "Cc1nc2ccccc2c(=O)n1-n1cnnc1", "activity, negative = inhibition": "inactive"},
      {"smiles": "c1csc(CN2CC[C@@]3(CCCNC3)C2)n1", "activity, negative = inhibition": "inactive"},
      {"smiles": "CC1(C)N=C(N)N=C(N)N1c1cccc(C(=O)Nc2ccc(S(=O)(=O)F)cc2)c1", "activity, negative = inhibition": "14.9% [at 11.4 µM]"},
      {"smiles": "CC(C)(C)NC[C@H](O)c1ccccc1Cl", "activity, negative = inhibition": "inactive"},
      {"smiles": "COc1ccc2[nH]c3c(c2c1)CCN=C3C", "activity, negative = inhibition": "inactive"},
      {"smiles": "O=C(CCCN1CCC2(CC1)C(=O)NCN2c1ccccc1)c1ccc(F)cc1", "activity, negative = inhibition": "inactive"},
      {"smiles": "NCC[C@H](O)C(=O)N[C@H]1C[C@@H](N)[C@@H](O[C@H]2O[C@@H](CN)[C@@H](O)[C@@H](O)[C@@H]2N)[C@@H](O[C@H]2O[C@@H](CO)[C@@H](O)[C@@H]2O)[C@@H]1O", "activity, negative = inhibition": "inactive"},
      {"smiles": "c1ccc2sc(C3(N4CCCCC4)CCCCC3)cc2c1", "activity, negative = inhibition": "inactive"},
      {"smiles": "S=C(Nc1ccc(Cl)cc1)NC1CC2CCCC(C1)N2C1CCCC1", "note": "(centres undefined)", "activity, negative = inhibition": "inactive"}
    ]}
  ]
}
